Laboratory results reported in PubChem BioAssay.

System: XIP peptide (Xip251-270)
Experiment: compounds binding XIP fragment 251-270 – biochemical, small-molecule microarray, fluorescence 635/667 nm, 0.5 µg/mL protein, primary screen (AID 1183)
Conditions: fluorescence 635 nm, higher = more signal

SMILES	composite z-score
O=C1[C@H]2[C@H]3[C@H](O)[C@H](O)CC(=NO[C@@H]4O[C@H](CO)[C@@H](O)[C@H](O)[C@H]4O)[C@@H]3CC[C@H]2C(=O)N1c1cccc(Oc2ccccc2)c1	0.519
CC(C)=NOC(C)CN1CCCc2nc(C)c(C)cc21 (stereo unspecified)	0.522
O=C1C[C@@H](O)[C@@H](O)[C@@H]2[C@@H]3C(=O)N(c4ccc(F)cc4F)C(=O)[C@@H]3CC[C@H]12	-0.0234
COC(=O)[C@H](C)NC(=O)CCC1CC(OC(=O)NCc2cccc3ccccc23)CC2(CCCC(COC(=O)NCCc3ccccc3OC)O2)O1 (stereo partly specified)	0.384
CC(=O)OC[C@H]1O[C@H](CCON=C(C)CCN2CCCc3nc(C)c(C)cc32)C=C[C@@H]1OC(C)=O	0.651

System: not listed separately
Experiment: blood-stage malaria parasite viability loss – strain 3D7, DAPI fluorescence, 100 nL, primary screen (AID 1184);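 note: parasites grown inside human red blood cells in medium with human serum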
Conditions: P. falciparum 3D7 growth, 3 d, higher = more signal

SMILES	z-score
CC(C)(C)N1C(=O)[C@H]2[C@H]3[C@H](O)[C@H](O)CC(=NOC[C@@H](O)COCc4ccco4)[C@H]3CC[C@H]2C1=O	-0.62
C#CCCCON=C1C[C@@H](O)[C@@H](O)[C@@H]2[C@@H]3C(=O)N(CC)C(=O)[C@@H]3CC[C@H]12	-0.263
CC(C)CON=C1C[C@@H](O)[C@@H](O)[C@@H]2[C@@H]3C(=O)N(Cc4ccccc4)C(=O)[C@@H]3CC[C@H]12	-1.65
CCOC(=O)CCN1C(=O)[C@H]2[C@H]3[C@H](O)[C@H](O)CC(=NOCC(C)C)[C@@H]3CC[C@H]2C1=O	-0.379
O=C1C=C[C@@H](O)[C@@H]2[C@@H]3C(=O)N(Cc4ccc5c(c4)OCO5)C(=O)[C@@H]3CC[C@@H]12	-0.786
CC[C@@H](c1ccccc1)n1c(=O)n2n(c1=O)[C@H]1[C@H](O)[C@@H]3O[C@@H]3C(=NOCc3ccccc3)[C@H]1CC2	-1.81
COC(=O)[C@H](C)NC(=O)CCC1CC(OC(=O)NCc2ccc3c(c2)OCO3)CC2(CCCC(COC(=O)NCc3ccccc3)O2)O1 (stereo partly specified)	-1.75
COC(=O)[C@H](CCSC)NC(=O)CC=C[C@@H](C)CO	-0.979
COc1ccc(COC(=O)NN=C2C[C@@H](O)[C@@H](O)[C@@H]3[C@@H]4C(=O)N(C5CCCCC5)C(=O)[C@@H]4CC[C@@H]23)cc1	-1.07
CON=C(C)CCC(=O)OC[C@H]1O[C@H](C#Cc2ccccc2)C=C[C@@H]1Oc1ccc(C)cc1	-0.306
CC(=O)OC[C@H]1O[C@@H](ON=C2[C@H]3CCn4c(=O)n(-c5ccccc5)c(=O)n4[C@H]3[C@H](O)[C@@H]3O[C@H]23)[C@H](OC(C)=O)[C@@H](OC(C)=O)[C@@H]1OC(C)=O	-0.541
C[C@H]1CC[C@H]2C(=O)OC(COc3ccc(C(C)(C)C)cc3)CN2[C@@H]1c1ccc(Br)cc1 (stereo partly specified)	1.52
CO[C@H]1C[C@@H]2C[C@H](O)CC(CC(=O)O[C@@H](C=CCC(C)C)C[C@@H]3CC[C@H](C)[C@@H](C1)O3)O2	-0.825
O=C1CCCC=C1C(O)c1ccc([N+](=O)[O-])cc1 (stereo unspecified)	0.938
COc1ccc(COC(=O)NN=C2C[C@@H](O)[C@@H](O)[C@@H]3[C@@H]4C(=O)N(Cc5ccc6c(c5)OCO6)C(=O)[C@@H]4CC[C@H]23)cc1	-0.427
CON=C(C)CCN1CCc2nc(-c3ccccc3)c(-c3ccccc3)cc2C1	-1.38
CCN1C(=O)[C@H]2[C@H]3[C@H](O)[C@H](O)CC(=NO[C@H](C)c4cn([C@@H]5COC[C@H]5O)nn4)[C@@H]3CC[C@H]2C1=O	0.202
CO[C@H]1COC(=O)[C@H](C)COC(=O)[C@H](C)NC(=O)CC=C[C@H]1C	0.0087

SMILES	z-score
CO[C@H]1COC(=O)CCC[C@H](C)[C@@H](OC)COC(=O)CC=C[C@@H]1C	-0.809
CC(C)C(=O)N[C@H]1CCCN1C(=O)C=Cc1ccccc1	-0.64
CCOC(=O)CCN1C(=O)[C@H]2[C@H]3[C@H](O)[C@H](O)CC(=NNC(=O)OCC)[C@H]3CC[C@H]2C1=O	-1.58
CC(CCN1CCCc2nc(C)c(C)cc21)=NO[C@H](C)c1cn([C@H](CO)Cc2ccccc2)nn1	-2.52
COC(=O)[C@@H]1CC[C@H](C)[C@@H](c2ccc(Br)cc2)N1C[C@H](O)CN=[N+]=[N-]	-0.637
CCOC(=O)CCN1C(=O)[C@H]2[C@H]3[C@H](O)[C@H](O)CC(=NOCC=C(C)CCC=C(C)C)[C@@H]3CC[C@H]2C1=O	0.664
CCN1C(=O)[C@H]2[C@H]3[C@H](O)[C@H](O)CC(=NNC(=O)OCc4ccccc4)[C@@H]3CC[C@H]2C1=O	1.14
COC(=O)[C@@H]1CC[C@H](C)[C@@H](c2ccc(Br)cc2)N1C[C@@H](O)CN=[N+]=[N-]	-0.877
CC(C)CON=C1C[C@@H](O)[C@@H](O)[C@@H]2[C@@H]3C(=O)N([C@@H](C)c4ccccc4)C(=O)[C@@H]3CC[C@@H]12	-0.274
CC(C)CON=C1C[C@@H](O)[C@@H](O)[C@@H]2[C@@H]3C(=O)N(Cc4ccc5c(c4)OCO5)C(=O)[C@@H]3CC[C@@H]12	-0.721
CCOC(=O)[C@H](CC(C)C)NC(=O)CCC1CC(OC(=O)NCCc2ccc(F)cc2)CC2(CCCC(COC(=O)NCCOC)O2)O1 (stereo partly specified)	-1.9
CO[C@@H]1COC(=O)[C@@H]2CCCN2C(=O)[C@@H](C)COC(=O)CCC[C@H]1C	0.193
CC(=O)OC[C@H]1O[C@H](CC=NOC[C@@H](O)[C@H]2O[C@@H]3OC(C)(C)O[C@@H]3[C@H]2O)C=C[C@@H]1OC(C)=O	0.158
O=C1[C@H]2[C@H]3[C@H](O)[C@H](O)CC(=NO[C@@H]4O[C@H](CO)[C@@H](O)[C@H](O)[C@H]4O)[C@@H]3CC[C@H]2C(=O)N1c1cccc(Oc2ccccc2)c1	-0.197
CC(C)=NOC(C)CN1CCCc2nc(C)c(C)cc21 (stereo unspecified)	-0.225
O=C1C[C@@H](O)[C@@H](O)[C@@H]2[C@@H]3C(=O)N(c4ccc(F)cc4F)C(=O)[C@@H]3CC[C@H]12	0.289
COC(=O)[C@H](C)NC(=O)CCC1CC(OC(=O)NCc2cccc3ccccc23)CC2(CCCC(COC(=O)NCCc3ccccc3OC)O2)O1 (stereo partly specified)	-1.47
CC(=O)OC[C@H]1O[C@H](CCON=C(C)CCN2CCCc3nc(C)c(C)cc32)C=C[C@@H]1OC(C)=O	-1.47
